Experimental data from PubChem BioAssay (NCATS).
A number with no mark means an inactive call. The rule behind the calls is not given here.
Potency is the fitted concentration of half-maximal effect.

The compounds below were run on HIV-1 nucleocapsid protein NCp7 (binding to TG oligonucleotide) (assay: HIV Nucleocapsid (AID 346;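 note: potency is for inhibitors that block NC binding and lower polarization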)). Conditions: HIV-1 NC / fluorescein-TGTGTGTG probe, fluorescence polarization.
How it was run: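 Inhibition of nucleocapsid binding to single-stranded 5'-TGTGTGTG probe (10 nM) was measured by fluorescence polarization after 1 hr at room temperature with 100 nM protein under high-salt, zinc-containing, reducing conditions.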
Compound Cc1ccccc1-c1ccc2ncnc(N(C)C)c2c1 has a Potency greater than 20 µM. CC(=O)NCCNc1ncncc1-c1ccc(N(C)C)cc1 showed a Potency greater than 20 µM. O=c1c(-c2ccc(Cl)cc2)nc2cncnc2n1Cc1ccccc1 showed a Potency greater than 20 µM. For O=C(c1cnccn1)N1CCC2(CC1)CCN(c1ccccn1)CC2, the Potency was greater than 20 µM. For Cc1cccc(CNc2cc(-c3ccccc3CN(C)C)ncn2)c1, the Potency was greater than 20 µM. CCNc1ncc2nc(C)c(=O)n(C[C@H]3CCCO3)c2n1 was tested, and the Potency was greater than 20 µM. Compound O=C(c1cnccn1)N1CCC2(CC1)CN(c1ccccn1)C2 has a Potency greater than 20 µM. In the case of Cc1noc(C)c1-c1nccc(N2CCOCC2)n1, the Potency is reported as greater than 20 µM. Work on COCCn1c(=O)cnc2cnc(OCc3ccccc3)nc21 yielded a Potency greater than 20 µM. CCNc1ncc2nc(-c3ccc(F)cc3)c(=O)n(CCC#N)c2n1 was tested, and the Potency was greater than 4 µM. For COc1ccc2[nH]cc(CCNc3ccnc(-c4ccc5c(c4)OCO5)n3)c2c1, the Potency was greater than 20 µM. Compound O=S(=O)(c1ccccc1)N1CCC2(CCCN(Cc3cc(C(F)(F)F)cc(C(F)(F)F)c3)C2)CC1 has a Potency greater than 20 µM. With COc1ccc(C(=O)N2CCC3(CCCN(C(c4ccccc4)c4ccccc4)C3)CC2)cc1 the Potency was greater than 20 µM. With COc1ccc(CNc2ccnc(-c3cccnc3)n2)c(OC)c1 the Potency was greater than 20 µM. Work on COCCn1c(=O)c(CCc2ccccc2)nc2cnc(Oc3ccccc3)nc21 yielded a Potency greater than 20 µM. Cc1ccccc1-c1nc(Nc2ccncc2)c2ccccc2n1 gave a Potency greater than 20 µM. With N#Cc1ccc(CN2CCCC3(CCN(C(=O)c4cc(C(F)(F)F)cc(C(F)(F)F)c4)CC3)C2)cc1 the Potency was greater than 20 µM. Work on COc1ccccc1CN1CCCC2(CCN(C(=O)c3cnccn3)CC2)C1 yielded a Potency greater than 20 µM. Compound COc1ccc(CNc2ncnc3ccc(-c4ccccc4CN(C)C)cc23)c(OC)c1 has a Potency greater than 20 µM. With CN(C)Cc1ccccc1-c1nc(N(C)C)c2ccccc2n1 the Potency was greater than 20 µM. For CC(=O)NCCNc1ncnc2ccc(-c3ccc(C(=O)N(C)C)cc3)cc12, the Potency was greater than 20 µM. CN1CCN(c2ncc3nc(-c4ccccc4)c(=O)n(CCC#N)c3n2)CC1 showed a Potency greater than 20 µM. For CC(=O)NCCNc1ccnc(-c2ccccc2C(F)(F)F)n1, the Potency was greater than 20 µM. Compound CC(=O)NCCNc1nc(-c2ccc3c(c2)OCO3)nc2ccccc12 has a Potency greater than 20 µM. Work on COc1ccccc1CN1CCCC2(CCN(C(=O)c3ccco3)CC2)C1 yielded a Potency greater than 20 µM. Work on COc1ccccc1CNc1cc(-c2ccccc2Cl)ncn1 yielded a Potency greater than 20 µM. Work on COCCn1c(=O)c(CCc2ccccc2)nc2cnc(N3CCOCC3)nc21 yielded a Potency greater than 20 µM. COCCn1c(=O)c(C)nc2cnc(Oc3cccc(Cl)c3)nc21 showed a Potency greater than 4 µM. Compound CN(C)c1ncc2nc(-c3cccc(C#N)c3)c(=O)n(CCC#N)c2n1 has a Potency greater than 20 µM. COCCn1c(=O)c(-c2cn(C)c3ccccc23)nc2cnc(Oc3cccc(Cl)c3)nc21 showed a Potency greater than 20 µM. Cc1noc(C)c1-c1ccc2ncnc(NCc3ccccc3)c2c1 showed a Potency greater than 20 µM. Compound Cc1cccc(CNc2ncncc2-c2ccc3c(c2)OCO3)c1 has a Potency greater than 20 µM. Cc1nc2cnc(Oc3cccc(Cl)c3)nc2n(CCc2ccccc2)c1=O gave a Potency greater than 20 µM. Work on CS(=O)(=O)N1CCC2(CC1)CN(Cc1ccc(C#N)cc1)C2 yielded a Potency greater than 20 µM. COCC(=O)N1CCC2(CC1)CN(Cc1nccs1)C2 was tested, and the Potency was greater than 20 µM. With COc1ccc2[nH]cc(CCNc3nc(-c4ccccc4CN(C)C)nc4ccccc34)c2c1 the Potency was greater than 20 µM. COc1ccc(C(=O)N2CCC[C@@]3(CCN(c4cccc(-c5ccccc5)c4)C3)C2)cc1 showed a Potency greater than 20 µM. For COc1cccc(Nc2ncc3nc(-c4cccs4)c(=O)n(Cc4cccs4)c3n2)c1, the Potency was greater than 20 µM. In the case of CC(=O)N1CCC2(CCCN(Cc3ccccc3)C2)CC1, the Potency is reported as greater than 20 µM.
